The values that follow come from PubChem BioAssay.

A number with no mark means an inactive call. For some of these results: Results with a measured potency or affinity are listed apart. Active and inactive are the calls of the source.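 The calls were made as follows, unless noted: active = thallium flux through the channel raised or lowered by more than 3 SD from vehicle-only wells, actives on both sides; inactive = the rest.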

For one test, the system named is F380Y. The experiment in a line: BK channel mutant inhibitors and activators – cell-based, U2OS BacMam, thallium flux, beta subunits, selectivity assay, profiling panel (AID 1259406).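 Also: initial slope of Thallos dye fluorescence rise after thallium is added; log ratio against the mean of 0.3% DMSO vehicle wells on the same plate.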 The settings on record: U2OS BacMam BK variants, at 30 µM.
The next test concerns F380Y/beta1. The test is described as above. As to conditions: U2OS BacMam BK variants, at 30 µM.
For the next test, the system named is F380Y/beta2Delta. The test is described as above. As to conditions: U2OS BacMam BK variants, at 30 µM.
In the next test the test system is F380Y/beta4. Described as above. The settings on record: U2OS BacMam BK variants, at 30 µM.
For test [1], the target named is Calcium-activated potassium channel subunit alpha-1 (Homo sapiens) + Leucine-rich repeat-containing protein 26 (Homo sapiens) (UniProt Q12791+Q2I0M4). Described as above. As to conditions: U2OS BacMam BK variants, F380Y/Slo1WT/gamma1, at 30 µM.
Calcium-activated potassium channel subunit alpha-1 (Homo sapiens) + Leucine-rich repeat-containing protein 26 (Homo sapiens), sequence (Q2I0M4 whole entry, looked up, one chain of several): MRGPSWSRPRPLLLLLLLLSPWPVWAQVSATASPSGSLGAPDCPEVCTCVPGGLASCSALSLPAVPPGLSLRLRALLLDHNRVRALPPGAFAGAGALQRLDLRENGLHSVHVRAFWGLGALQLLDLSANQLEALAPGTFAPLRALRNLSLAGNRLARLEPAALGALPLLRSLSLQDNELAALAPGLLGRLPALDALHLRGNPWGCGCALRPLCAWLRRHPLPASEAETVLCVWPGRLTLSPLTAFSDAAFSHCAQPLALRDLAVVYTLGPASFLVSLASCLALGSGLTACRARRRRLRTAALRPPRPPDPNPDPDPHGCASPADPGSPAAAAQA
A further test relates to R275C. The description is as above. The settings on record: U2OS BacMam BK variants, at 30 µM.
Another test concerns R275C/beta1. The description is as above. As to conditions: U2OS BacMam BK variants, at 30 µM.
A further test relates to R275C/beta2Delta. The description is as above. The settings on record: U2OS BacMam BK variants, at 30 µM.
The subject of a further test is R275C/beta4. The test is described as above. The settings on record: U2OS BacMam BK variants, at 30 µM.
Another test deals with R275C/Slo1WT/beta2. The description is as above. The settings on record: U2OS BacMam BK variants, at 30 µM.
Test [2] in a line: antimalarial activity against Dd2 strain (AID 2302;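 active = growth inhibition above 50% at the single 2 µM test dose, taken to imply half-maximal potency below 2 µM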;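 also: 0% = DMSO untreated growth and 100% = chloroquine plus artemisinin killed control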). As to conditions: P. falciparum Dd2 in RBCs, LDH growth readout, 72 h; at 2 µM; hits give high values.
The nature of test [3]: human hepatoma cell viability loss – ATP luminescence, cytotoxicity control for P. falciparum antimalarial project, primary screen (AID 2303;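 active = inhibition above 50%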;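 also: 0% = DMSO wells and 100% = digitonin-killed cells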). The settings on record: HepG2 viability, 24-48 h, at 10 µM, hits give high values.
Test [4] deals with L-lactate dehydrogenase (Plasmodium falciparum (isolate CDC / Honduras)) (UniProt Q27743). As to the kind of experiment: PfLDH activity inhibition – cell lysate, 3D7 strain, counter-screen for P. falciparum growth inhibition project (AID 2304; call rule not given here;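 also: 0% = vehicle and 100% = reference inhibitor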). The settings on record: P. falciparum 3D7 crude extract, LDH APAD/NBT absorbance; at 2 µM; hits give high values. (In general: A counterscreen serves to expose hits that act by an unwanted route or on another target.)
L-lactate dehydrogenase (Plasmodium falciparum (isolate CDC / Honduras)), sequence (Q27743 whole entry, looked up): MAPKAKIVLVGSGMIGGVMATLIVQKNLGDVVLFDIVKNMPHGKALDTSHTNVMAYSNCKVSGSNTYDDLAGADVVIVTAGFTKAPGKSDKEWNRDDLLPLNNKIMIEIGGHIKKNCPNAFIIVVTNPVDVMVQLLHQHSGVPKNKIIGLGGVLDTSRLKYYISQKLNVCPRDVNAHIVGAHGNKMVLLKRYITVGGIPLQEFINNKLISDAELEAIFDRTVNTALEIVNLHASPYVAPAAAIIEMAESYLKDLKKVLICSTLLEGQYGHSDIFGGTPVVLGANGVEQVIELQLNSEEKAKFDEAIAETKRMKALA

A short description of test [5]: inhibition of 3D7 malaria parasite growth – strain 3D7 (AID 2306; call rule not given here;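 also: 0% = DMSO wells and 100% = chloroquine plus artemisinin control wells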). The settings on record: P. falciparum 3D7 erythrocytic growth, LDH absorbance, 72 h; at 2 µM; hits give high values.
For test [6], the target named is Protein kinase 7 (PK7), Plasmodium falciparum 3D7 (PF3D7_0213400) (UniProt Q7YTF7). The experiment in a line: inhibition of Plasmodium PK7 catalytic activity – biochemical, TCAMS antimalarial set, Kinase-Glo luminescence (AID 1159587; call rule not given here). As to conditions: recombinant PfPK7, Kinase-Glo ATP depletion luminescence. In general terms: Kinase-Glo measures the ATP left after a reaction by luminescence.
Protein kinase 7 (PK7), Plasmodium falciparum 3D7 (PF3D7_0213400), sequence (Q7YTF7 1-343): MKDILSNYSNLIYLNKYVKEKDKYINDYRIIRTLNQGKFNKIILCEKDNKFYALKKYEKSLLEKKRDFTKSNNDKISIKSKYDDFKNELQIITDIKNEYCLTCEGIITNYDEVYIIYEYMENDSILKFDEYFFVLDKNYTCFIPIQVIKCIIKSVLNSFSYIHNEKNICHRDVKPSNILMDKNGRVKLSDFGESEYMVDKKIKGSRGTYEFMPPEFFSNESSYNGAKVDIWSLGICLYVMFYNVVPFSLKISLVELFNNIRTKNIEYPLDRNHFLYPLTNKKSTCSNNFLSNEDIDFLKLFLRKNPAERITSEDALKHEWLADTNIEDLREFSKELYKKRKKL

The target in test [7] is Calcium-dependent protein kinase 4 (Plasmodium falciparum (isolate 3D7)) (UniProt Q8IBS5). The experiment in a line: PfCDPK4 kinase inhibitors, biochemical, TCAMS library (AID 1159588; cut-off not given, nearly all actives have IC50 up to about 0.91 µM). As to conditions: recombinant PfCDPK4, Kinase-Glo ATP depletion luminescence.
Calcium-dependent protein kinase 4 (Plasmodium falciparum (isolate 3D7)), sequence (Q8IBS5 whole entry, looked up): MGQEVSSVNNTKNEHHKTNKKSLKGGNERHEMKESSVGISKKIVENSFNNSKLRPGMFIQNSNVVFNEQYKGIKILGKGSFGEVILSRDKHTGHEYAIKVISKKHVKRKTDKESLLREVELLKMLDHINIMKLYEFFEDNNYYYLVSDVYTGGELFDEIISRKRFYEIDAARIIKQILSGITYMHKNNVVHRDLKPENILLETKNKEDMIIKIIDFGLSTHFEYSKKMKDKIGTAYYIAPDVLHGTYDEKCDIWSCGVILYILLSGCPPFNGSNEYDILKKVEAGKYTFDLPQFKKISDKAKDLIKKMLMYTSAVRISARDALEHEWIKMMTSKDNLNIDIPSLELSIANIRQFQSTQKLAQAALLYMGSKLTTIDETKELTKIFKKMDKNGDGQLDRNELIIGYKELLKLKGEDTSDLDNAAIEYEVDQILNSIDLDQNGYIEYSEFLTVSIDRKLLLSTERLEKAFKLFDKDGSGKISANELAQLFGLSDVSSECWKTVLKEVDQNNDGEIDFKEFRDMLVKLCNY

For the compound `N=c1c(C(N)=O)cc2c(=O)n3ccccc3nc2n1Cc1ccco1`, the log fold change Tl+ flux with F380Y was 0.0339; in the test on F380Y/beta1, -0.0185; with F380Y/beta2Delta, 0.0123; in the test with F380Y/beta4 it was -0.019; in test [1], -0.0157; in the test with R275C, 0.0321. Moreover, the log fold change Tl+ flux is -0.0587 in the test with R275C/beta1, -0.00823 with R275C/beta2Delta, -0.00879 in the test on R275C/beta4 and 0.0143 in the test with R275C/Slo1WT/beta2.

Turning to `COc1cc(CCC(C)NC(=O)c2ccc(C)cc2)ccc1OC(=O)c1ccc(C)cc1` (stereo unspecified), the log fold change Tl+ flux was -0.0917 in the test on F380Y; -0.0646 in the test with F380Y/beta1; -0.0421 with F380Y/beta2Delta; -0.23 (active) with F380Y/beta4; -0.115 (active) in [1]; -0.0349 in the test with R275C. In addition, the log fold change Tl+ flux in the test with R275C/beta1 was -0.0935; in the test with R275C/beta2Delta, -0.0312; with R275C/beta4, -0.0233; with R275C/Slo1WT/beta2 it was 0.00819.

As for `CC(=O)CSc1nc(SCC(C)=O)c2cnc(N3CCCC3)nc2n1`, the log fold change Tl+ flux with F380Y was -0.0105; in the test with F380Y/beta1, -0.0297; in the test with F380Y/beta2Delta, -0.00118; in the test on F380Y/beta4, -0.00484; in test [1], 0.0577; in the test with R275C, -0.0104. Further, the log fold change Tl+ flux in the test on R275C/beta1 was -0.000725; with R275C/beta2Delta, -0.0224; with R275C/beta4, -0.00829; in the test with R275C/Slo1WT/beta2, 0.0731.

Take `Clc1ccc(-c2nc(-c3cnccn3)no2)cc1`: the log fold change Tl+ flux was -0.0251 in the test with F380Y; 0.0188 in the test on F380Y/beta1; -0.00983 in the test with F380Y/beta2Delta; 0.0205 in the test on F380Y/beta4; -0.00021 in [1]; 0.00752 in the test on R275C. The log fold change Tl+ flux is -0.0226 in the test on R275C/beta1, 0.0101 in the test on R275C/beta2Delta, 0.00987 in the test on R275C/beta4 and 0.0471 in the test with R275C/Slo1WT/beta2.

For the compound `O=C(O)c1ccccc1C(=O)NCc1ccccc1OC(F)(F)F`, the log fold change Tl+ flux in the test on F380Y is -0.05; with F380Y/beta1, -0.0181; in the test on F380Y/beta2Delta, -0.0248; in the test with F380Y/beta4, 0.0063; in test [1], -0.076; in the test with R275C, -0.0155. Also, the log fold change Tl+ flux is -0.0505 in the test on R275C/beta1, -0.0385 in the test on R275C/beta2Delta, -0.0255 in the test on R275C/beta4 and 0.0015 in the test on R275C/Slo1WT/beta2.

`Cc1cc(N=CN(C)C)c2ccccc2n1`: the log fold change Tl+ flux is 0.0195 in the test on F380Y; 0.00784 in the test on F380Y/beta1; 0.0182 in the test on F380Y/beta2Delta; -0.00491 in the test on F380Y/beta4; 0.00683 in test [1]; 0.0312 with R275C. Besides, the log fold change Tl+ flux was 0.046 with R275C/beta1, 0.0104 in the test on R275C/beta2Delta, 0.0114 with R275C/beta4 and -0.0666 with R275C/Slo1WT/beta2.

For the compound `Cc1ccc(Nc2ccnc(Nc3ccc4c(c3)CS(=O)(=O)C4)n2)cc1O`, the growth inhibition was 76% (active) in test [2] and 102% (active) in test [5]. For the same compound, the inhibition (in general, the change of the read-out against control, counted positive when it falls) is 82% (active) in test [3] and 5% in [4]. Further, the outcome in [6] and in test [7] was inactive.

In the case of `COC(=O)C(O)(c1ccc(NC(=O)c2ccc(Cl)c(Cl)c2)cc1)C(F)(F)F` (stereo unspecified), the log fold change Tl+ flux is -0.0296 in the test with F380Y; 0.0948 (active) in the test on F380Y/beta1; -0.0715 in the test on F380Y/beta2Delta; 0.112 (active) in the test with F380Y/beta4; 0.0984 in test [1]; 0.0903 (active) in the test with R275C. For the same compound, the log fold change Tl+ flux in the test on R275C/beta1 is 0.216 (active); with R275C/beta2Delta it was 0.0948 (active); in the test with R275C/beta4 it was 0.263 (active); in the test on R275C/Slo1WT/beta2, 0.0206.

As to `CN(Cc1nnc(-c2ccc3ccccc3c2)o1)c1nnc(C(F)(F)F)s1`, the log fold change Tl+ flux in the test with F380Y is 0.00202; with F380Y/beta1, 0.0221; in the test with F380Y/beta2Delta, 0.0123; in the test with F380Y/beta4, -0.0118; in test [1] it was -0.0041; in the test on R275C, 4.3e-05. Besides, the log fold change Tl+ flux with R275C/beta1 is -0.0299; in the test with R275C/beta2Delta it was -0.000282; in the test with R275C/beta4, -0.0251; with R275C/Slo1WT/beta2, 0.0181.

On to `Cn1c(SCc2ccc(C(F)(F)F)cc2)nnc1C(F)(F)F`, for which the log fold change Tl+ flux in the test on F380Y was -0.0854; in the test on F380Y/beta1, 0.00114; with F380Y/beta2Delta, -0.0293; in the test with F380Y/beta4 it was 0.0223; in test [1] it was -0.00125; in the test with R275C it was -0.0523. Further, the log fold change Tl+ flux was -0.14 (active) in the test on R275C/beta1, -0.0607 with R275C/beta2Delta, -0.153 (active) in the test with R275C/beta4 and -0.00318 in the test with R275C/Slo1WT/beta2.

Turning to `CS(=O)(=O)Cc1ccc(Nc2nccc(-c3c(-c4cccc(C(=O)Nc5c(F)cccc5F)c4)nn4ccccc34)n2)cc1`, the growth inhibition in test [2] was 92% (active); in test [5] it was 96% (active). Also, the inhibition in [3] was 85% (active); in test [4], -1%. Further, in test [6], the result was inactive.

On to `O=C1c2ccccc2C(=O)N1CNc1ccc(Oc2ccc(Cl)cc2)cc1`, for which the log fold change Tl+ flux in the test on F380Y was 0.0258; in the test on F380Y/beta1, 0.986 (active); in the test on F380Y/beta2Delta it was 0.0357; with F380Y/beta4, 0.151 (active); in test [1], 0.327 (active); with R275C it was 0.06. The log fold change Tl+ flux in the test on R275C/beta1 is 0.443 (active); with R275C/beta2Delta it was 0.0194; with R275C/beta4 it was 0.104 (active); in the test on R275C/Slo1WT/beta2, 0.0127.

`NC(=O)c1nnn(-c2ccc([N+](=O)[O-])cc2)c1-c1ccccc1`: the log fold change Tl+ flux in the test on F380Y was 0.0114; in the test with F380Y/beta1 it was -0.0124; in the test on F380Y/beta2Delta, 0.0187; in the test on F380Y/beta4, 0.0444; in [1] it was 0.0451; in the test with R275C, -0.0124. For the same compound, the log fold change Tl+ flux was -0.0135 with R275C/beta1, 0.0277 with R275C/beta2Delta, 0.0182 in the test with R275C/beta4 and -0.00577 with R275C/Slo1WT/beta2.
